Values joined by “and” are separate entries in the source; they are usually repeats but may differ in a detail not shown here. Equal entries are not always repeated. Among all 5,500 compounds or so, about 2,000 (36%) were called active. Roughly 18% stayed inconclusive and do not appear here. This is one part of the list. Unmarked numbers belong to inactive results. Rule as the data show it: active = normalized growth mostly below about 0.91 (no sharp cut-off); inconclusive = no clear call, values can overlap the other calls; inactive = mostly above about 0.92.
Assay: chemical genetic growth profiling, strain panel (AID 1159580);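 also: tested at 20 µM; growth read once vehicle control cultures reached saturation at 30 °C; 1 = growth at the plate median or of vehicle wells; lower values mean less growth of the strain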
Details: growth OD
[1] = S. cerevisiae deletion strains, locus YAL040C, strain CLN3, stronger effect = lower value
[2] = S. cerevisiae deletion strains, locus YDR363W, strain ESC2, stronger effect = lower value
[3] = S. cerevisiae deletion strains, locus YER002W, strain NOP16, stronger effect = lower value
[4] = S. cerevisiae deletion strains, locus YGR078C, strain PAC10, stronger effect = lower value
[5] = S. cerevisiae deletion strains, locus YMR263W, strain SAP30, stronger effect = lower value
[6] = S. cerevisiae deletion strains, locus YMR307W, strain GAS1, stronger effect = lower value
[7] = S. cerevisiae deletion strains, locus YNL128W, strain TEP1, stronger effect = lower value
[8] = S. cerevisiae deletion strains, locus YNL153C, strain GIM3, stronger effect = lower value
[9] = S. cerevisiae deletion strains, locus YNL175C, strain NOP13, stronger effect = lower value
[10] = S. cerevisiae deletion strains, locus YNL197C, strain WHI3, stronger effect = lower value
[11] = S. cerevisiae deletion strains, locus YNL224C, strain SQS1, stronger effect = lower value
[12] = S. cerevisiae deletion strains, locus YNL322C, strain KRE1, stronger effect = lower value
[13] = S. cerevisiae deletion strains, locus YOR083W, strain WHI5 (second series), stronger effect = lower value
[14] = S. cerevisiae deletion strains, locus YPL055C, strain LGE1, stronger effect = lower value
[15] = S. cerevisiae deletion strains, locus YPL241C, strain CIN2, stronger effect = lower value
[16] = S. cerevisiae deletion strains, locus YDR150W, strain NUM1, stronger effect = lower value

CC(=O)O[C@]1(C(C)=O)CC[C@H]2[C@@H]3C=C(Cl)C4=CC(=O)[C@@H]5C[C@@H]5[C@]4(C)[C@H]3CC[C@@]21C
normalized growth [1]: 0.994 | normalized growth [2]: 0.976 | normalized growth [3]: 1.02 | normalized growth [4]: 0.985 | normalized growth [5]: 0.993 | normalized growth [6]: 0.975 | normalized growth [7]: 0.993 | normalized growth [8]: 1.05 | normalized growth [9]: 1.03 | normalized growth [10]: 0.966 | normalized growth [11]: 0.975 | normalized growth [12]: 0.988 | normalized growth [13]: 0.979 | normalized growth [14]: 1 | normalized growth [15]: 1

Nc1nc2c(ncn2COC(CO)CO)c(=O)[nH]1
normalized growth [1]: 1.05 | normalized growth (S. cerevisiae deletion strains, locus YCL061C, strain MRC1 (second series), stronger effect = lower value): 1.01 | normalized growth [16]: 1.01 | normalized growth [2]: 1.03 | normalized growth [3]: 1.01 | normalized growth [4]: 0.999 | normalized growth [5]: 1.01 | normalized growth [6]: 0.99 | normalized growth [7]: 0.992 | normalized growth [9]: 1.01 | normalized growth [10]: 1.01 | normalized growth [11]: 0.997 | normalized growth [13]: 1.03 | normalized growth [15]: 1.01

COc1ccc(-c2cc(=O)c3c(O)cc(O)cc3o2)cc1O
normalized growth (S. cerevisiae deletion strains, locus YAL013W, strain DEP1, stronger effect = lower value): 1 | normalized growth (S. cerevisiae deletion strains, locus YBR021W, strain FUR4, stronger effect = lower value): 0.985 | normalized growth (S. cerevisiae deletion strains, locus YBR229C, strain ROT2, stronger effect = lower value): 0.987 | normalized growth (S. cerevisiae deletion strains, locus YCL029C, strain bik1, stronger effect = lower value): 0.997 | normalized growth (S. cerevisiae deletion strains, locus YDL035C, strain GPR1, stronger effect = lower value): 0.983 | normalized growth (S. cerevisiae deletion strains, locus YDL074C, strain BRE1, stronger effect = lower value): 0.969 | normalized growth (S. cerevisiae deletion strains, locus YDL101C, strain DUN1, stronger effect = lower value): 0.998 | normalized growth (S. cerevisiae deletion strains, locus YDL134C, strain PPH21, stronger effect = lower value): 0.993 | normalized growth (S. cerevisiae deletion strains, locus YDL185W, strain tfp1, stronger effect = lower value): 1.01 | normalized growth (S. cerevisiae deletion strains, locus YDL192W, strain arf1, stronger effect = lower value): 0.999 | normalized growth (S. cerevisiae deletion strains, locus YDR101C, strain arx1, stronger effect = lower value): 0.98 | normalized growth [16]: 1 | normalized growth (S. cerevisiae deletion strains, locus YDR162C, strain NBP2, stronger effect = lower value): 0.961 | normalized growth (S. cerevisiae deletion strains, locus YDR318W, strain mcm21, stronger effect = lower value): 0.995 | normalized growth (S. cerevisiae deletion strains, locus YDR388W, stronger effect = lower value): 0.993 | normalized growth (S. cerevisiae deletion strains, locus YDR502C, strain sam2, stronger effect = lower value): 0.975 | normalized growth (S. cerevisiae deletion strains, locus YEL061C, strain CIN8, stronger effect = lower value): 0.994 | normalized growth (S. cerevisiae deletion strains, locus YER110C, stronger effect = lower value): 1 | normalized growth (S. cerevisiae deletion strains, locus YER155C, strain BEM2, stronger effect = lower value): 1 | normalized growth (S. cerevisiae deletion strains, locus YER167W, strain BCK2, stronger effect = lower value): 0.997 | normalized growth (S. cerevisiae deletion strains, locus YGL078C, strain dbp3, stronger effect = lower value): 0.989 | normalized growth (S. cerevisiae deletion strains, locus YGL086W, strain mad1, stronger effect = lower value): 0.981 | normalized growth (S. cerevisiae deletion strains, locus YGL248W, strain PDE1, stronger effect = lower value): 0.997 | normalized growth [4]: 0.952 | normalized growth (S. cerevisiae deletion strains, locus YGR135W, strain pre9, stronger effect = lower value): 0.962 | normalized growth (S. cerevisiae deletion strains, locus YGR229C, strain SMI1, stronger effect = lower value): 0.937 | normalized growth (S. cerevisiae deletion strains, locus YGR252W, strain gcn5, stronger effect = lower value): 0.96 | normalized growth (S. cerevisiae deletion strains, locus YHR030C, strain SLT2, stronger effect = lower value): 0.997 and 1.02 | normalized growth (S. cerevisiae deletion strains, locus YHR079C, strain IRE1 (second series), stronger effect = lower value): 0.983 | normalized growth (S. cerevisiae deletion strains, locus YHR079C, strain IRE1, stronger effect = lower value): 1.01 | normalized growth (S. cerevisiae deletion strains, locus YHR094C, strain hxt1, stronger effect = lower value): 1 | normalized growth (S. cerevisiae deletion strains, locus YHR129C, strain ARP1, stronger effect = lower value): 0.989 | normalized growth (S. cerevisiae deletion strains, locus YHR200W, strain rpn10, stronger effect = lower value): 0.99 | normalized growth (S. cerevisiae deletion strains, locus YIL066C, strain RNR3, stronger effect = lower value): 0.987 | normalized growth (S. cerevisiae deletion strains, locus YIL073C, strain SPO22, stronger effect = lower value): 1.02 | normalized growth (S. cerevisiae deletion strains, locus YIL125W, strain kgd1, stronger effect = lower value): 0.995 | normalized growth (S. cerevisiae deletion strains, locus YIR030C, strain dcg1, stronger effect = lower value): 0.991 | normalized growth (S. cerevisiae deletion strains, locus YJL095W, strain BCK1, stronger effect = lower value): 0.944 and 0.996 | normalized growth (S. cerevisiae deletion strains, locus YJL134W, strain LCB3, stronger effect = lower value): 0.998 | normalized growth (S. cerevisiae deletion strains, locus YJL168C, strain set2, stronger effect = lower value): 0.998 | normalized growth (S. cerevisiae deletion strains, locus YJL187C, strain SWE1 (second series), stronger effect = lower value): 0.967 | normalized growth (S. cerevisiae deletion strains, locus YJR043C, strain POL32, stronger effect = lower value): 0.998 | normalized growth (S. cerevisiae deletion strains, locus YJR066W, strain TOR1, stronger effect = lower value): 0.986 | normalized growth (S. cerevisiae deletion strains, locus YJR075W, strain HOC1, stronger effect = lower value): 1.04 | normalized growth (S. cerevisiae deletion strains, locus YKL009W, strain mrt4, stronger effect = lower value): 0.89 | normalized growth (S. cerevisiae deletion strains, locus YKL068W, stronger effect = lower value): 0.968 | normalized growth (S. cerevisiae deletion strains, locus YKL085W, strain MDH1 (second series), stronger effect = lower value): 0.913 (active) | normalized growth (S. cerevisiae deletion strains, locus YKL085W, strain MDH1, stronger effect = lower value): 0.913 (active) | normalized growth (S. cerevisiae deletion strains, locus YKL190W, strain CNB1, stronger effect = lower value): 0.993 | normalized growth (S. cerevisiae deletion strains, locus YKR001C, strain vps1, stronger effect = lower value): 1 | normalized growth (S. cerevisiae deletion strains, locus YLR039C, strain RIC1, stronger effect = lower value): 0.928 | normalized growth (S. cerevisiae deletion strains, locus YLR058C, strain SHM2, stronger effect = lower value): 0.989 | normalized growth (S. cerevisiae deletion strains, locus YLR102C, strain apc9, stronger effect = lower value): 0.995 | normalized growth (S. cerevisiae deletion strains, locus YLR113W, strain HOG1, stronger effect = lower value): 0.888 | normalized growth (S. cerevisiae deletion strains, locus YLR262C, strain YPT6, stronger effect = lower value): 0.921 | normalized growth (S. cerevisiae deletion strains, locus YLR268W, strain sec22, stronger effect = lower value): 0.944 | normalized growth (S. cerevisiae deletion strains, locus YLR330W, strain CHS5, stronger effect = lower value): 0.999 | normalized growth (S. cerevisiae deletion strains, locus YLR342W, strain FKS1 (second series), stronger effect = lower value): 1.02 | normalized growth (S. cerevisiae deletion strains, locus YLR371W, strain rom2, stronger effect = lower value): 0.99 | normalized growth (S. cerevisiae deletion strains, locus YLR418C, strain cdc73, stronger effect = lower value): 0.925 | normalized growth (S. cerevisiae deletion strains, locus YML016C, strain PPZ1, stronger effect = lower value): 0.991 | normalized growth (S. cerevisiae deletion strains, locus YML032C, strain rad52, stronger effect = lower value): 1.01 | normalized growth (S. cerevisiae deletion strains, locus YML124C, strain tub3, stronger effect = lower value): 0.988 | normalized growth (S. cerevisiae deletion strains, locus YMR078C, strain ctf18, stronger effect = lower value): 1 | normalized growth (S. cerevisiae deletion strains, locus YMR223W, strain ubp8, stronger effect = lower value): 0.993 | normalized growth [5]: 0.982 | normalized growth [6]: 1.08 | normalized growth (S. cerevisiae deletion strains, locus YNL067W, strain RPL9B, stronger effect = lower value): 0.983 | normalized growth [7]: 0.988 | normalized growth [8]: 0.958 | normalized growth (S. cerevisiae deletion strains, locus YNL183C, strain NPR1, stronger effect = lower value): 0.921 | normalized growth (S. cerevisiae deletion strains, locus YNL233W, strain BNI4, stronger effect = lower value): 0.947 | normalized growth (S. cerevisiae deletion strains, locus YNL250W, strain rad50, stronger effect = lower value): 1 | normalized growth (S. cerevisiae deletion strains, locus YNL271C, strain bni1, stronger effect = lower value): 1 | normalized growth (S. cerevisiae deletion strains, locus YNL298W, strain CLA4, stronger effect = lower value): 1.03 | normalized growth (S. cerevisiae deletion strains, locus YNL307C, strain MCK1, stronger effect = lower value): 1 | normalized growth [12]: 0.996 | normalized growth (S. cerevisiae deletion strains, locus YNR052C, strain pop2, stronger effect = lower value): 0.994 | normalized growth (S. cerevisiae deletion strains, locus YOL006C, strain TOP1, stronger effect = lower value): 0.973 | normalized growth (S. cerevisiae deletion strains, locus YOL012C, strain htz1): 0.983 | normalized growth (S. cerevisiae deletion strains, locus YOL147C, strain pex11, stronger effect = lower value): 0.992 | normalized growth (S. cerevisiae deletion strains, locus YOR061W, strain CKA2, stronger effect = lower value): 1 | normalized growth (S. cerevisiae deletion strains, locus YOR069W, strain VPS5, stronger effect = lower value): 0.998 | normalized growth (S. cerevisiae deletion strains, locus YOR136W, strain idh2, stronger effect = lower value): 0.993 | normalized growth (S. cerevisiae deletion strains, locus YOR144C, strain elg1, stronger effect = lower value): 0.997 | normalized growth (S. cerevisiae deletion strains, locus YOR184W, strain ser1, stronger effect = lower value): 0.982 | normalized growth (S. cerevisiae deletion strains, locus YOR231W, strain MKK1, stronger effect = lower value): 1.01 | normalized growth (S. cerevisiae deletion strains, locus YOR316C, strain cot1, stronger effect = lower value): 0.989 | normalized growth [14]: 0.97 | normalized growth [15]: 1 | normalized growth (S. cerevisiae deletion strains, locus YPL256C, strain CLN2, stronger effect = lower value): 0.993 | normalized growth (S. cerevisiae deletion strains, locus YPR119W, strain clb2, stronger effect = lower value): 0.993 | normalized growth (S. cerevisiae deletion strains, locus YPR141C, strain kar3, stronger effect = lower value): 1.01 | normalized growth (S. cerevisiae deletion strains, locus YPR163C, strain tif3, stronger effect = lower value): 1.01 | normalized growth (S. cerevisiae deletion strains, locus YPR167C, strain met16, stronger effect = lower value): 0.991 | normalized growth (S. cerevisiae deletion strains, strain wtn01, stronger effect = lower value): 0.977 | normalized growth (S. cerevisiae strains, strain wild type, stronger effect = lower value): 0.99

From PubChem BioAssay AID1159580 (chemical genetic matrix, 2015)
